Test results taken from the supplement of paper PMC6411743.
± gives the standard deviation of the averaged measurements. About 5,400 targets were measured; listed, in parts, are those with the largest changes and a random draw of the rest.

Compound: Nc1nc2c(ncn2[C@@H]2O[C@H](COP(=O)(O)OP(=O)(O)OP(=O)(O)O)[C@@H](O)[C@H]2O)c(=O)[nH]1 [guanosine triphosphate]
Experiment: NP40-soluble protein abundance relative to vehicle (solubility fold change) (ratio); higher = more soluble protein in presence of GTP
Outline: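 Jurkat crude lysate prepared with a Dounce homogeniser was treated at eight concentrations spanning 0.1 to 10 mM, 10 min at room temperature then 3 min at 37 °C. Solubilisation with 0.8% NP40 and benzonase and ultracentrifugation preceded TMT labelling of the supernatant for LC-MS/MS. Fold change against the detergent-processed vehicle was determined per replicate from vsn-normalised intensities, across three independent experiments.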

Sequence of UniProt Q9Y520 (Q9Y520 whole entry, one chain of several): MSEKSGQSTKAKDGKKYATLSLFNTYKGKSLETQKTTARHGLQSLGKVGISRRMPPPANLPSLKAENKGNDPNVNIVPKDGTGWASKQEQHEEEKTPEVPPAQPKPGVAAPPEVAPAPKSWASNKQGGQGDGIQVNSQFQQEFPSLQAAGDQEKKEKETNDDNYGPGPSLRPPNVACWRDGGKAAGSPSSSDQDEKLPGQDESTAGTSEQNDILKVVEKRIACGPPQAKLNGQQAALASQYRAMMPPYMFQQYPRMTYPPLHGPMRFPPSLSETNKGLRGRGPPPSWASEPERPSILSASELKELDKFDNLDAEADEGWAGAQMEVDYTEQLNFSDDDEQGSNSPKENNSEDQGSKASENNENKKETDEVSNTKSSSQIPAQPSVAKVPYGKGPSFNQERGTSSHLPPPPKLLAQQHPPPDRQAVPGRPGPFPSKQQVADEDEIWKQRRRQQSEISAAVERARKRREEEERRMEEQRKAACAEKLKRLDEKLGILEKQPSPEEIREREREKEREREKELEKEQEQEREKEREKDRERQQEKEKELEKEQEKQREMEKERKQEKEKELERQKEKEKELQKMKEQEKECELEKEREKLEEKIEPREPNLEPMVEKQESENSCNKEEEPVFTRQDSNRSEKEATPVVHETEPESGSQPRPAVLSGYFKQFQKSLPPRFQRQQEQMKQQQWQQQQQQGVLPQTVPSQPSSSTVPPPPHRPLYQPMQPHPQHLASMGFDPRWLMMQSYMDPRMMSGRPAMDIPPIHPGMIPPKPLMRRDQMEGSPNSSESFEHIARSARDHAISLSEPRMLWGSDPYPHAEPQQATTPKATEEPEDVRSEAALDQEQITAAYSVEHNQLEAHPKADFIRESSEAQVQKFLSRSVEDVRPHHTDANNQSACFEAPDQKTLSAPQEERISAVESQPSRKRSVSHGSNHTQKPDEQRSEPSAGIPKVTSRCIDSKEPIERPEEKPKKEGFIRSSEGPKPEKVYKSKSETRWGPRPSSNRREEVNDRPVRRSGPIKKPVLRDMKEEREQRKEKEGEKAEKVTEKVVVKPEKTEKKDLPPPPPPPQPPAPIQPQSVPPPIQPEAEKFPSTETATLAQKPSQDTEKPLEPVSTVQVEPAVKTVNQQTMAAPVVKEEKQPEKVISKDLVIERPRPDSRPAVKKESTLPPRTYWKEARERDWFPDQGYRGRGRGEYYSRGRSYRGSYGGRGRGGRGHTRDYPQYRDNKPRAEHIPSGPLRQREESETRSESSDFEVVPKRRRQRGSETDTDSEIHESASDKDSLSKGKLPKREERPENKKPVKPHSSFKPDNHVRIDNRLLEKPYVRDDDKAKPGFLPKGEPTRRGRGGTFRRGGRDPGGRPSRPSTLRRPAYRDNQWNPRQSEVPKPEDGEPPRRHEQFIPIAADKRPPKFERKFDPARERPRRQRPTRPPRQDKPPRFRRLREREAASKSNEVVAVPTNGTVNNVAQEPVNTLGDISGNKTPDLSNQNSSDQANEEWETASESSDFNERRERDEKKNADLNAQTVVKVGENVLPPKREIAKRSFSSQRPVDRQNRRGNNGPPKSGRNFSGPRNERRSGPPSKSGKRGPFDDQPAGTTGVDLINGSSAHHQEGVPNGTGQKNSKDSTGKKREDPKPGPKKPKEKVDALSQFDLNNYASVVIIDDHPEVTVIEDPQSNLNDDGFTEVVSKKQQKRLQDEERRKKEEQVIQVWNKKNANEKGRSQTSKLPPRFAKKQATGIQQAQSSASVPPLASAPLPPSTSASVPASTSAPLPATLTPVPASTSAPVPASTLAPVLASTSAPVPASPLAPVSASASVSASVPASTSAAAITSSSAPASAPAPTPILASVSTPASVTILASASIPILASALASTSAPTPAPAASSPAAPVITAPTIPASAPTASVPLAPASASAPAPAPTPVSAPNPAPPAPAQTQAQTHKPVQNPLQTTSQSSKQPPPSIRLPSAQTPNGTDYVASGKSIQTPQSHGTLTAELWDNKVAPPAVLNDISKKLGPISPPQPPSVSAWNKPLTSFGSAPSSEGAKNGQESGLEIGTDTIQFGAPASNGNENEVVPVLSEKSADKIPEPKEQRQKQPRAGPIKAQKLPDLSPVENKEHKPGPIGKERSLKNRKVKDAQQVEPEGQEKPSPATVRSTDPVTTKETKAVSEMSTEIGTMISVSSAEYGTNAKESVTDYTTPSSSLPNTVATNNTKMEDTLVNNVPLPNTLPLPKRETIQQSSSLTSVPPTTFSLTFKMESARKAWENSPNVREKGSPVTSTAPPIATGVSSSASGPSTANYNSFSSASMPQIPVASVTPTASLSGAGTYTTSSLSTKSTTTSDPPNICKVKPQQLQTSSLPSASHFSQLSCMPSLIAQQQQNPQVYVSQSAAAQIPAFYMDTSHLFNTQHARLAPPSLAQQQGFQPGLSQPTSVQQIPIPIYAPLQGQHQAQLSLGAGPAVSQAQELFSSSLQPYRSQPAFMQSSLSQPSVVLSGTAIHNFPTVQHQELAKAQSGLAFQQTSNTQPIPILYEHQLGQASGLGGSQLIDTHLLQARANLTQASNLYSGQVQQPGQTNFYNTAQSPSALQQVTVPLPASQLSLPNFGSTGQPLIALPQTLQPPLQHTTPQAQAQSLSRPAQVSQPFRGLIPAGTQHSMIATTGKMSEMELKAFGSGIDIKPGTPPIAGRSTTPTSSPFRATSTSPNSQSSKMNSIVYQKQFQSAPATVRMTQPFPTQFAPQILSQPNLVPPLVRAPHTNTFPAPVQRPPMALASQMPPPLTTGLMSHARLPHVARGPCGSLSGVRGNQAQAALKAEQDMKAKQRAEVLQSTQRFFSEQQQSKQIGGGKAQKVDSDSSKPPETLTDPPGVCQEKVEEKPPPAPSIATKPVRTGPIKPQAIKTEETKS
Sequence of UniProt Q2M389 (Q2M389 whole entry, one chain of several): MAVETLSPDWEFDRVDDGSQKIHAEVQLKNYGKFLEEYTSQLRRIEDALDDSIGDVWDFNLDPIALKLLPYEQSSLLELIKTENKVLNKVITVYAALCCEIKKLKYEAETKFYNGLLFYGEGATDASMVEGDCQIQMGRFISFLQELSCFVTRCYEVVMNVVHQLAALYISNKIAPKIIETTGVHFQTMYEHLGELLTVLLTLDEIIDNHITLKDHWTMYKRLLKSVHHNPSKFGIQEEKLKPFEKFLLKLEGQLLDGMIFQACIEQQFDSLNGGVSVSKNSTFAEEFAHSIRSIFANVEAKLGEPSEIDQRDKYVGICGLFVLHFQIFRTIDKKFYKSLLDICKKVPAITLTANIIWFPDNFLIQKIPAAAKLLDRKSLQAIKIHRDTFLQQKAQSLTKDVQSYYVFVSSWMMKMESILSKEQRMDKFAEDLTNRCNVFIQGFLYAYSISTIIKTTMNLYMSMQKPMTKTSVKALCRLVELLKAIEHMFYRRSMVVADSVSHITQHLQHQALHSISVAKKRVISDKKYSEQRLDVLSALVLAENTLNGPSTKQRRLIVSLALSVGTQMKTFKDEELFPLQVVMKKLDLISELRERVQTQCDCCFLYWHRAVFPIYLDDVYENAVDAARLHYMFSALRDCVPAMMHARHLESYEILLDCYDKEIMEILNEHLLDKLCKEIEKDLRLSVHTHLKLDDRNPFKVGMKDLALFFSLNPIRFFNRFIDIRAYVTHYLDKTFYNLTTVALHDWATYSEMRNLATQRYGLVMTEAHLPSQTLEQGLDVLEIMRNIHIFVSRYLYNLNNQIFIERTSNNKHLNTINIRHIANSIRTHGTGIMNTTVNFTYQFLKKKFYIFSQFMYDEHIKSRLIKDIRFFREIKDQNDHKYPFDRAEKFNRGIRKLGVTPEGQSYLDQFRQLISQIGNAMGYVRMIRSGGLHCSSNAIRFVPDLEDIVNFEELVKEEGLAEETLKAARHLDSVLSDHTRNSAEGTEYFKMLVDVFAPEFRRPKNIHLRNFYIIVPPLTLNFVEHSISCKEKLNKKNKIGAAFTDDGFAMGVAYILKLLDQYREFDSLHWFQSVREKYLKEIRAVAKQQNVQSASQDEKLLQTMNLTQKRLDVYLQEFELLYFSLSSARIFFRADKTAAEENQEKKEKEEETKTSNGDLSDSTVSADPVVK
Sequence of UniProt O94880 (O94880 whole entry, one chain of several): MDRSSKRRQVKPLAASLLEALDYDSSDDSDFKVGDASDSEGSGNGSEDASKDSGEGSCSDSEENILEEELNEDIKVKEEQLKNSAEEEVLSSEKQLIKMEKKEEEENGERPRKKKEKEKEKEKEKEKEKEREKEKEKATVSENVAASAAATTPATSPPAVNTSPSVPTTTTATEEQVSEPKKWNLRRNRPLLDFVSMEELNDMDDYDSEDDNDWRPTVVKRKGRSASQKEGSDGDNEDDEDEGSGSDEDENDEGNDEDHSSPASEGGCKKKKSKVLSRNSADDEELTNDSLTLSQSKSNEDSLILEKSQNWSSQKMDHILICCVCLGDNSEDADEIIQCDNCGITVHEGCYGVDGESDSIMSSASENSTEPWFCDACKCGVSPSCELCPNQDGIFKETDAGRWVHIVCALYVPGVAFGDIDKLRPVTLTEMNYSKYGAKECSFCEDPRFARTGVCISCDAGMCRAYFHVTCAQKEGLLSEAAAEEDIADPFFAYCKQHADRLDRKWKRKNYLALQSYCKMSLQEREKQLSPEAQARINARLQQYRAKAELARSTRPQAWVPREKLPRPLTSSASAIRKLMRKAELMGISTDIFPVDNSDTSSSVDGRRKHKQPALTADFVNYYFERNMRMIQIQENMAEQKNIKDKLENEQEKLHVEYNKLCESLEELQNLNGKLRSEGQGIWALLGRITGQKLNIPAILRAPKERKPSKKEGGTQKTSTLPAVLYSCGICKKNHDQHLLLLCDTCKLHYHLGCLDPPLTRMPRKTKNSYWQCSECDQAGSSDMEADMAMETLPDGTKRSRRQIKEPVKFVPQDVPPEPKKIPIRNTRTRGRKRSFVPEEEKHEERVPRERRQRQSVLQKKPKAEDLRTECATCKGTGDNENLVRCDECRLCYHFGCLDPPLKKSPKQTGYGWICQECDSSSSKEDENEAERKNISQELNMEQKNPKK
Sequence of UniProt Q15004 (Q15004 whole entry, one chain of several): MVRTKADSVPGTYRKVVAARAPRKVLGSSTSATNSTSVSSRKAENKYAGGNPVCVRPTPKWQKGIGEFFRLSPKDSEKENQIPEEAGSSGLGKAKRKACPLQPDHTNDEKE

Target	NP40-soluble protein abundance (concentration: 0.1mM)	NP40-soluble protein abundance (concentration: 0.5mM)	NP40-soluble protein abundance (concentration: 1mM)	NP40-soluble protein abundance (concentration: 2mM)	NP40-soluble protein abundance (concentration: 4mM)	NP40-soluble protein abundance (concentration: 6mM)	NP40-soluble protein abundance (concentration: 8mM)	NP40-soluble protein abundance (concentration: 10mM)
H0YKX3|Q15004 (UniProt Q15004)	1.03 ± 0.086	1.04 ± 0.062	1.07 ± 0.081	1.04 ± 0.12	0.957 ± 0.13	0.982 ± 0.15	1.19 ± 0.031	1.09 ± 0.039
A0A087WY71|Q96CW1|Q96CW1-2 (UniProt Q96CW1)	1.09 ± 0.11	1.12 ± 0.17	0.947 ± 0.078	1.04 ± 0.16	1.04 ± 0.14	1.03 ± 0.13	0.941 ± 0.023	0.95 ± 0.09
E7EPN9|Q9Y520|Q9Y520-4|Q9Y520-5|Q9Y520-7 (UniProt Q9Y520)	1.01 ± 0.02	1.01 ± 0.054	1.1 ± 0.063	1.14 ± 0.073	1.24 ± 0.057	1.36 ± 0.075	1.53 ± 0.14	1.7 ± 0.2
A0A0U1RRH6|O94880|O94880-2 (UniProt O94880)	1.05 ± 0.095	1.07 ± 0.14	1.15 ± 0.12	1.16 ± 0.065	1.34 ± 0.12	1.46 ± 0.096	1.65 ± 0.25	1.78 ± 0.25
H0YEN5|P15880 (UniProt P15880)	0.979 ± 0.063	1.01 ± 0.1	0.965 ± 0.14	0.936 ± 0.19	0.848 ± 0.21	0.836 ± 0.21	0.738 ± 0.17	0.774 ± 0.2
E9PRF4|Q15047|Q15047-3 (UniProt Q15047)	0.977 ± 0.12	0.93 ± 0.12	0.904 ± 0.055	0.909 ± 0.039	0.873 ± 0.04	0.881 ± 0.035	0.904 ± 0.051	0.862 ± 0.017
A0A087X256|Q2M389 (UniProt Q2M389)	1.04 ± 0.058	1.01 ± 0.097	0.973 ± 0.048	0.975 ± 0.028	0.957 ± 0.028	0.973 ± 0.044	1.02 ± 0.068	0.889 ± 0.024
